Measurements taken from PubChem BioAssay (NCI).
About 79,000 compounds went through this panel and 15% of them were active in at least one assay; those are over-represented in the sample as a whole. Unmarked numbers belong to inactive results. Active and inactive are the calls of the source. Rule as the data show it: active = growth inhibition above about 70%; inactive = the rest.

Experiments:
[1] = NCI Yeast Anticancer Drug Screen. Data for the rad50 strain (AID 155);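 also: 0% = growth of vehicle-only cultures of the same strain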; details: S. cerevisiae rad50 strain growth inhibition, hits give high values
Procedure, shortened: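 DNA repair mutant yeast, compound exposure, growth read-out; inhibition is taken relative to vehicle.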

[2] = NCI Yeast Anticancer Drug Screen. Data for the mec2-1 strain (AID 157); details: S. cerevisiae mec2-1 strain, hits give high values
Procedure, shortened: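 Cells of the genetically defined mec2-1 yeast strain are incubated with test compound. Inhibition of growth is calculated against vehicle-treated controls.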

[3] = NCI Yeast Anticancer Drug Screen. Data for the sgs1 mgt1 strain (AID 161);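 also: 0% = growth of cultures given vehicle only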; details: S. cerevisiae sgs1 mgt1 strain, hits give high values
Procedure, shortened: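 Inhibition of yeast growth, normalised to vehicle-treated controls, is reported for a strain bearing genetic alterations in DNA damage repair.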

[4] = NCI Yeast Anticancer Drug Screen. Data for the cln2 rad14 strain (AID 165);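 also: 0% = growth equal to vehicle treated cultures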; details: S. cerevisiae cln2 rad14 strain, hits give high values
Procedure, shortened: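 The screen exposed genetically defined yeast (cln2 rad14) to test compounds and scored growth inhibition relative to vehicle-treated controls.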

[5] = NCI Yeast Anticancer Drug Screen. Data for the bub3 strain (AID 167); details: S. cerevisiae bub3 mutant strain, hits give high values
Procedure, shortened: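 In this screen, a yeast mutant lacking normal mitotic checkpoint function is challenged with compound. Relative growth versus vehicle gives the inhibition value.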

[6] = NCI Yeast Anticancer Drug Screen. Data for the mlh1 rad18 strain (AID 175); details: S. cerevisiae mlh1 rad18 strain growth inhibition, hits give high values
Procedure, shortened: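 Compound-treated yeast growth, normalised to vehicle controls. Strain bears defined DNA repair mutations.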

[7] = at 5.0 µM (retest, dose inferred, filed as 0.5)
[8] = at 50.0 µM (retest, dose inferred, filed as 5.0)

Compound | growth inhibition [1, 7] | growth inhibition [1, 8] | growth inhibition ([1]; at 50.0 µM) | growth inhibition [2, 7] | growth inhibition [2, 8] | growth inhibition ([2]; at 50.0 µM) | growth inhibition [3, 7] | growth inhibition [3, 8] | growth inhibition ([3]; at 50.0 µM) | growth inhibition [4, 7] | growth inhibition [4, 8] | growth inhibition ([4]; at 50.0 µM) | growth inhibition [5, 7] | growth inhibition [5, 8] | growth inhibition ([5]; at 50.0 µM) | growth inhibition [6, 7] | growth inhibition [6, 8] | growth inhibition ([6]; at 50.0 µM)
O=C(CCl)Oc1c(Br)cc(-c2ccccc2)cc1Br | 32% | 95% (active) | 77.3% (active) | 42% | 99% (active) | 56.1% | 65% | 99% (active) | 88.8% (active) | 57% | 97% (active) | 41.9% | 30% | 98% (active) | 16.9% | 73% (active) | 95% (active) | 82.2% (active)
C=C1CC(c2ccc(OCCCN3C(=O)c4ccccc4C3=O)c(OC)c2)OC1=O (stereo not given) | -9% | 97% (active) | 76.3% (active) | 24% | 91% (active) | 88.2% (active) | 1% | 89% (active) | 91% (active) | 11% | 93% (active) | 89.2% (active) | -16% | 95% (active) | 92% (active) | 10% | 97% (active) | 96.8% (active)
Cc1c(S(C)=O)[n+](=O)c2ccccc2n1[O-] (stereo not given) | 13% | 85% (active) | 32.9% | 0% | 93% (active) | 33.7% | 8% | 92% (active) | 35.9% | 2% | 40% | 7.75% | -2% | 89% (active) | -5.5% | 18% | 96% (active) | 58.6%
CN(C)CC(CN(C)C)C(=O)c1ccc(Oc2ccccc2)cc1 | 75% (active) | 99% (active) | 99.5% (active) | 75% (active) | 99% (active) | 99.7% (active) | 85% (active) | 99% (active) | 99.4% (active) | 33% | 99% (active) | 99.6% (active) | 69% | 99% (active) | 99.5% (active) | 90% (active) | 99% (active) | 99.4% (active)
CCCCCCC(C)OC(=O)/C=C/c1ccccc1 (stereo not given) | 4% | 4% | 33.5% | -2% | 1% | 14.2% | 5% | 10% | 11.9% | 0% | 1% | 39.4% | 2% | 13% | 17.5% | 19% | -6% | 26.9%
O=S(=O)(O)N=Nc1ccc(O)cc1 | 65% | 98% (active) | 91.5% (active) | 1% | 99% (active) | 94.3% (active) | 17% | 98% (active) | 93.2% (active) | -8% | 98% (active) | 91% (active) | -12% | 98% (active) | 92.8% (active) | 37% | 98% (active) | 91.5% (active)
COC1=CC(=O)c2c(O)c3c(c(O)c2C1=O)C[C@](C)(O)C[C@@H]3O | 27% | 93% (active) | 84.7% (active) | 14% | 94% (active) | 79.8% (active) | 12% | 91% (active) | 85.6% (active) | 0% | 29% | 47.7% | 36% | 93% (active) | 83.8% (active) | 33% | 96% (active) | 84.5% (active)
Cc1c(C)n(-c2ccccc2)c2nc(S(C)(=O)=O)nc(S(C)(=O)=O)c12 | 1% | 98% (active) | 71.2% (active) | 8% | 98% (active) | 79.3% (active) | -15% | 95% (active) | 86.3% (active) | 40% | 97% (active) | 86.4% (active) | 0% | 98% (active) | 85% (active) | 31% | 86% (active) | 87.2% (active)
C/C=C/CC(C/C=C/C)C1CC[N-]CC1.C/C=C/CC(C/C=C/C)C1CC[N-]CC1.[Cl][Pt+2]([Cl])([Cl])[Cl] | 8% | 88% (active) | 97.3% (active) | -62% | 78% (active) | 98.8% (active) | 3% | 91% (active) | 98.8% (active) | 4% | 58% | 97.7% (active) | -3% | 85% (active) | 98% (active) | 7% | 88% (active) | 98.6% (active)
C/C=C1\SC(=S)NC1=O | 25% | 99% (active) | 98.8% (active) | 11% | 99% (active) | 98.8% (active) | 22% | 98% (active) | 99.2% (active) | 6% | 98% (active) | 95.9% (active) | 9% | 98% (active) | 98% (active) | 36% | 99% (active) | 99.3% (active)
CC1=C(C(=O)Nc2cccc(Cl)c2)C(c2ccccc2O)C(C(=O)Nc2cccc(Cl)c2)=C(C)N1 | 25% | 25% | 55.6% | 14% | 14% | 65% | 9% | 9% | 56.5% | 10% | 10% | 59.2% | 12% | 12% | 57.9% | 25% | 25% | 32.3%
CCOC(=O)C(NC(=O)C(CO)n1c(-c2ccccc2)c(-c2ccccc2)oc1=O)C(=O)OCC (stereo not given) | 7% | 42% | 43.6% | 2% | 19% | 26.4% | -2% | 35% | 41.5% | -1% | 51% | -1.9% | 1% | 51% | 22.2% | 1% | 20% | 53.1%
[N-]=[N+]=Nc1c(Cc2ccccc2)c(=O)oc2ccccc12 | 15% | 73% (active) | 65.3% | -8% | 58% | 73.9% (active) | 3% | 73% (active) | 75.7% (active) | 11% | 35% | 58.8% | -17% | 87% (active) | 77.7% (active) | -3% | 82% (active) | 66.9%
CCCCCc1ccc2cc(C(=O)O)[nH]c2c1 | 4% | 59% | 96.7% (active) | 3% | 72% (active) | 95.6% (active) | -4% | 59% | 95% (active) | -1% | 59% | 97.8% (active) | 1% | 47% | 97.2% (active) | 3% | 51% | 98.2% (active)
CCOC(=O)N1CCN(CCCOc2ccc(Cl)cc2Cc2ccccc2)CC1 | 29% | 100% (active) | 99.7% (active) | 26% | 100% (active) | 99.7% (active) | 59% | 100% (active) | 99.8% (active) | 30% | 99% (active) | 99.5% (active) | 89% (active) | 100% (active) | 99.5% (active) | 24% | 100% (active) | 99.7% (active)
Cc1ccc(N=c2cc(-c3ccccc3)oc3ccccc23)c(C)c1 | 1% | 74% (active) | 3% | -11% | 48% | -12.4% | 3% | 93% (active) | 11% | 5% | 51% | 8.1% | 11% | 94% (active) | 5.6% | 4% | 94% (active) | 18.6%
C=CCOc1ccc(N=NC(C#N)C#N)cc1 | 8% | 88% (active) | 98.6% (active) | 5% | 87% (active) | 98.3% (active) | 3% | 88% (active) | 52.7% | 0% | 90% (active) | 58% | -2% | 91% (active) | 97.8% (active) | 4% | 93% (active) | 54%
COCC1C(=O)c2cc3c(cc2C12C=CC1(C=C2)OCCO1)OCO3 (stereo not given) | 36% | 7% | 86% (active) | 15% | -7% | 91.8% (active) | 35% | -2% | 92.8% (active) | 9% | 20% | 90.2% (active) | 40% | -7% | 91.1% (active) | 50% | -14% | 88.2% (active)
CN(C)c1nc(=Nc2ccc(N=c3nc(N(C)C)ss3)cc2)ss1 | 0% | 97% (active) | 91.8% (active) | 4% | 96% (active) | 92.8% (active) | 28% | 98% (active) | 88.2% (active) | -4% | 93% (active) | 69% | 4% | 98% (active) | 93.4% (active) | 11% | 98% (active) | 96.9% (active)
CSc1nc(=S)c2[nH]c(C)nc2[nH]1 | 0% | 4% | 93.3% (active) | -2% | -3% | 99.6% (active) | 0% | 1% | 99.2% (active) | -3% | 6% | 98.5% (active) | -1% | -6% | 99.6% (active) | 1% | 3% | 97.5% (active)
